Where a name gives a salt, the structure may show the parent alone. ± gives the standard deviation of the averaged measurements.
What was measured:
[1] = molecular target: IKZF1 (dCK*-IKZF1 fusion in HEK293FT) (UniProt Q13422); assay: inhibition of IKZF1 HTRF signal (DMSO = 0%, pomalidomide 10 uM = 100%); higher = lower IKZF1 protein level; conditions: compound concentration: 5 uM, overnight (~20 h)
How it was run: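 Compound was tested at 5 μM in single wells on HEK293FT cells (2000/well, 384-well) stably carrying an IKZF1 fusion, overnight at 37 °C. Total IKZF1 was measured in lysates with a commercial HTRF antibody kit as the background-subtracted 665/620 nm time-resolved FRET ratio. The reported figure is percent inhibition of IKZF1 signal, scaled per plate between vehicle and a reference degrader. The vehicle anchor was 0% and the degrader anchor 100%.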

HEK293FT dCK*-only = assay: relative growth in counter assay (no AraC = 100%, AraC + DMSO = 0%); higher = more growth rescue independent of IKZF1; conditions: compound concentration: 5 uM; AraC concentration: 0.3 uM; overnight pretreatment + 4 days AraC
How it was run: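 For this counter assay, relative growth was normalised on each plate to two kinds of reference wells. HEK293FT cells expressing only an engineered kinase construct (300/well, 384-well) were treated with 5 μM compound 2 h after seeding, then after overnight at 37 °C with a nucleoside suicide substrate at 0.3 μM plus medium for 4 days. On day 5, Hoechst 33342-stained nuclei were counted by imaging, taking wells without suicide substrate as 100% and substrate plus vehicle as 0%.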

HEK293FT dCK*-IKZF1 = assay: relative growth recovery (pomalidomide 10 uM = 100%, DMSO = 0%); higher = more growth rescue (IKZF1 fusion degradation); conditions: compound concentration: 5 uM; AraC concentration: 0.3 uM; overnight pretreatment + 4 days AraC
How it was run: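 On day 5, whole-well imaging was used to count Hoechst 33342-stained nuclei of HEK293FT cells stably carrying a deoxycytidine kinase–IKZF1 fusion. These cells had received 5 μM compound 2 h after seeding, followed after overnight at 37 °C by a nucleoside suicide substrate at 0.3 μM plus medium for 4 days. Growth recovery was normalised on each plate against a reference degrader and vehicle, which defined 100% and 0%, and values are duplicate means from separate days.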

Chain of IKZF1 (dCK*-IKZF1 fusion in HEK293FT) (Q13422 whole entry, looked up, the tested form may be a part): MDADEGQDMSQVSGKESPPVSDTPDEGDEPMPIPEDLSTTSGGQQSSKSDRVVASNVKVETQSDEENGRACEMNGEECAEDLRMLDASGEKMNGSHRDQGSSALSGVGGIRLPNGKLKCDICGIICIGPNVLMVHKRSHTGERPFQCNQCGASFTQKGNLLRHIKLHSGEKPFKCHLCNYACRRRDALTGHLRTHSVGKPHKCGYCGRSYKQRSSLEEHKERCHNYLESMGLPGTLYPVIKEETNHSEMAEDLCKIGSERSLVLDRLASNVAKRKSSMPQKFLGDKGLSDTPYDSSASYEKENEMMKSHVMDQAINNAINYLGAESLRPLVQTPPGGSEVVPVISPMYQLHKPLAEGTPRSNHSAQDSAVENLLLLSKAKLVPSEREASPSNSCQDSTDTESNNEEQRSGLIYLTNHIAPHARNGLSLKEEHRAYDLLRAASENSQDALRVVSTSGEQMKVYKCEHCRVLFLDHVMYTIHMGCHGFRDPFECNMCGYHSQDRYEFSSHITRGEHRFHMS

Structure (SMILES)	inhibition of IKZF1 HTRF signal [1] [%]	relative growth in counter assay (HEK293FT dCK*-only) [%]	relative growth recovery (HEK293FT dCK*-IKZF1) [%]
O=C1c2ccccc2C(Cc2ccncc2)(Cc2ccncc2)c2ccccc21	-38.8	-4.37	5.88
Oc1c(I)cc(I)c(O)c1I [riodoxol]	-5.43	2.24	-3.17
CCCCC(CC)C/N=C(\N)N/C(N)=N/CCCCCC/N=C(\N)N/C(N)=N/CC(CC)CCCC (stereo not drawn) [Alexidine dihydrochloride]	63.4	-34.4	-13.3
COCCOC(=O)C1=C(C)NC(C)=C(C(=O)OC/C=C/c2ccccc2)C1c1cccc([N+](=O)[O-])c1 (stereo not drawn) [cilnidipine]	-8.24	-4.05	-0.035
O=C(OC)C1=C(C)NC(C)=C([N+]([O-])=O)[C@H]1[C@]2=CC=CC=C2C(F)(F)F	-26.8	0.45	-0.325
COC(=O)C1=C(C)NC(C)=C(C(=O)OC)C1c1ccccc1[N+](=O)[O-]	-23.7	-4.16	-3.38
CSCC[C@H](N)C(=O)O [L-methionine]	-9.26	-0.43	1.19
O=C1OC2(c3ccc(O)cc3Oc3cc(O)ccc32)c2ccccc21	28.2	-3.82	-3.9
Nc1ncn([C@H]2C[C@H](O)[C@@H](CO)O2)c(=O)n1 [Decitabine]	12	-31.4	-11.4
Cc1cccc(C)c1NC(=O)C[N+](C)(C)C	-41.2	0.1	-1.7
CC(C)(C)CC(C)(C)c1ccc(OCCOCC[N+](C)(C)Cc2ccccc2)cc1	16	-7.09	-0.695
CCOC(=O)CC(=O)N1CCSC1COc1ccccc1OC (stereo not drawn) [Moguisteine]	-1.23	6.33	-0.775
NC(=O)N1c2ccccc2CC(O)c2ccccc21 (stereo not drawn) [licarbazepine]	-28.1	-2.99	0.095
Cc1nc(-c2cccnc2)sc1C(=O)Nc1ccccc1-c1cn2c(CN3CCOCC3)csc2n1	6.43	-2.87	-0.27
COc1cccc2c(O)c3c(O)c4c(c(O)c3c(O)c12)=C(O[C@H]1C[C@H](N)[C@H](O)[C@H](C)O1)C[C@](O)(C(=O)CO)C=4 [Doxorubicin HCl]	40.1	-34.4	-13.4
CCC(C)c1ccc(NC(=O)Cn2cnc3c2c(=O)n(C)c(=O)n3C)cc1 (stereo not drawn)	-44.5	-2.66	1.29

Structure (SMILES)	inhibition of IKZF1 HTRF signal [1] [%]	relative growth in counter assay (HEK293FT dCK*-only) [%]	relative growth recovery (HEK293FT dCK*-IKZF1) [%]
Fc1ccc(C(c2ccc(F)cc2)N2CCN(C/C=C/c3ccccc3)CC2)cc1 [flunarizine]	-47	1.76	-0.165
Cc1cc([C@H](C(=O)N2C[C@H](O)C[C@H]2C(=O)N[C@@H](CC(=O)N2CCC(C#Cc3ccc(C(=O)N[C@H]4C(C)(C)[C@H](Oc5ccc(C#N)c(Cl)c5)C4(C)C)cc3)CC2)c2ccccc2)C(C)C)on1	9.95	5.85	-0.74
Cc1cc(C)nc(NS(=O)(=O)c2ccc(NC(=S)NC(=O)COc3ccc(Br)cc3Cl)cc2)n1	-36.5	0.75	1.03
CN(C)CC/C=C1/c2ccccc2Sc2ccc(Cl)cc21	-9.91	11.5	-0.74
CCN(CC)c1ccc(C(=C2C=CC(=[N+](CC)CC)C=C2)c2ccccc2)cc1 [Brilliant Green]	79.8	-35	-14.4
COc1c(C/C=C(\C)CCC(=O)O)c(O)c2c(O)occ2c1C [Mycophenolic Acid]	14.9	-30.9	-9.99
CC(C)n1nc(-c2ccc3oc(N)nc3c2)c2c(N)ncnc21	83.3	-33.3	-12.4
CC(=C\c1ccc(Cl)cc1)/C(C)=N/O	-25.6	-1.62	-3.61
Cc1ccccc1/N=N/c1ccc(NC(=O)c2ccnn2C)c(C)c1	-27	-9.17	-0.005
CN(C)c1ccc(C(=C2C=CC(=[N+](C)C)C=C2)c2ccc(N(C)C)cc2)cc1	-12.9	-35.1	-13.1
COC1=C2C[C@@H](C)C[C@H](OC)[C@H](O)[C@@H](C)/C=C(\C)[C@H](OC(N)=O)[C@@H](OC)/C=C\C=C(/C)C(=O)NC(=CC1=O)C2=O [Geldanamycin]	57.7	-32.6	-11.4
Cc1ccc(S(=O)(=O)N/N=C/c2cc(Br)ccc2O)cc1	26 ± 7.3	-14 ± 4.4	2.03 ± 2.8
CCOC(=O)C1=C(C)NC(C)=C(C(=O)OC)C1c1cccc(Cl)c1Cl (stereo not drawn)	18	-9.69	-1.19
CN(C)CCCN1c2ccccc2Sc2ccc(C(F)(F)F)cc21	-28.3	6.11	1.67
O=C1Nc2cc(Br)ccc2/C1=C1/Nc2ccccc2/C1=N\O [3-inhibitor]	-34.6	-10.1	-4.43
